Here are results for 60 molecules from PubChem BioAssay AID2227 (Johns Hopkins Ion Channel Center, 2009).

Screen size: about 310,000 compounds; about 1,300 (0.42%) were called active.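 How the source made its calls: active means B-score of calcium response area above 5 SD of library B-scores, with initial fluorescence ratio within 5 SD of library; inactive means the rest.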 What follows is part of a selection rich in actives, with near analogues and random picks from the rest.

This assay deals with Short transient receptor potential channel 4 (Mus musculus) (UniProt Q9QUQ5). Briefly: positive allosteric modulators of TRPC4, primary screen, cell-based, mouse TRPC4beta, HEK293 mu-opioid, Fluo-4 calcium (AID 2227).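 On B-score: B-score of integrated fluorescence ratio over time as area under calcium response.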 Particulars: DAMGO EC20, Fluo-4 Ca2+ flux, at 10 µM; active compounds read high.
Short transient receptor potential channel 4 (Mus musculus), sequence (Q9QUQ5 whole entry, looked up): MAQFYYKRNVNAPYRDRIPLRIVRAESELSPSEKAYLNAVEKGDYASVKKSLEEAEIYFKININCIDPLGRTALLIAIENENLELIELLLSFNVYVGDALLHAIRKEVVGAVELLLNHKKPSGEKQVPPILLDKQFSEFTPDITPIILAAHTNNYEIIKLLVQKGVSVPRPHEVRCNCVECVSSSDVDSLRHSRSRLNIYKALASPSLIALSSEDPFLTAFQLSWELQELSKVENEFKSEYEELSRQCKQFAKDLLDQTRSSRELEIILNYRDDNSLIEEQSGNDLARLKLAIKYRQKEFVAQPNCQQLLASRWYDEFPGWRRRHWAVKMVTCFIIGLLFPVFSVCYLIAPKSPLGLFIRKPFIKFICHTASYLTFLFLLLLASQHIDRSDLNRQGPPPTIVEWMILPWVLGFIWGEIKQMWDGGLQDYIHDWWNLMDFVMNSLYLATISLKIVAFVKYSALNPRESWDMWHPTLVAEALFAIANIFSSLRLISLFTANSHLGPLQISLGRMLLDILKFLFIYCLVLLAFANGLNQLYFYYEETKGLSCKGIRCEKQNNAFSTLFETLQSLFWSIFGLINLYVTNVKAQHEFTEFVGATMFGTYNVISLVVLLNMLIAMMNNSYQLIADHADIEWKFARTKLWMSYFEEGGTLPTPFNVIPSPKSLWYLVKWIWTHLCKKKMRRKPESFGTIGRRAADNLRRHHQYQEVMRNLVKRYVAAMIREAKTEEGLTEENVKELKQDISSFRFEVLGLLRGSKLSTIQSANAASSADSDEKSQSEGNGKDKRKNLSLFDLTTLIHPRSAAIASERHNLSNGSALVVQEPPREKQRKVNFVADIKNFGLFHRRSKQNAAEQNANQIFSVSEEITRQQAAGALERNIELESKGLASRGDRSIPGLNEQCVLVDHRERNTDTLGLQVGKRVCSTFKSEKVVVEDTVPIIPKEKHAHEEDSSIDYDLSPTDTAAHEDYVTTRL
For the molecule `COc1nc(NC2CCCCC2)nc(N2CCCCCC2)n1`, the B-score entry is “inactive”.

For the molecule `CCCOc1ccc(Cn2ccnc2)cc1[N+](=O)[O-]`, the B-score result is “inactive”.

For `O=C(NCCN1CCOCC1)c1cc(Sc2cccc(Cl)c2)nc2ccccc12`, the B-score entry is “inactive”.

For `Cc1cc(-c2ccccc2)n2nc(C)c(-c3ccccc3)c2n1`, the B-score result is “inactive”.

On to `COC(=O)C(C)Sc1nc2c(c(=O)n(C)c(=O)n2C)n1Cc1cccc(C)c1` (stereo not given), for which the B-score entry was “inactive”.

For `O=C(NCCc1ccccc1)C1CC1`, the B-score entry was “inactive”.

In the case of `COc1cc(C(=O)N2CCN(C)CC2)cc(OC)c1OC`, the B-score result is “inactive”.

Take `Cc1cccn2c(=O)c(/C=C(\C#N)S(=O)(=O)c3ccc(Cl)cc3)c(N3CCC(C(N)=O)CC3)nc12`: the B-score entry is “inactive”.

With `N=c1c2c3c(sc2ncn1N)CCCCC3`, the B-score is 10 (active).

Take `COc1cc(NC(=O)NCC2CCN(Cc3ccc(C)cc3)CC2)cc(OC)c1OC`: the B-score entry is “inactive”.

With `CCCOc1ccccc1C1CC(=O)Nc2cc3c(cc21)OCO3` (stereo not given), the B-score is 14 (active).

Take `Cc1ncc([N+](=O)[O-])n1CCOC(=O)c1ccc(Br)cc1`: the B-score result is “inactive”.

Regarding `COc1ccc(N2CC(C(=O)NCCN3C(=O)S/C(=C\c4cccnc4)C3=O)CC2=O)c(OC)c1` (stereo not given), the B-score entry was “inactive”.

Turning to `CCC(C)Sc1nc2c(cnn2-c2ccc(F)cc2)c(=O)[nH]1` (stereo not given), the B-score entry is “inactive”.

Consider `O=C(/C=C/c1ccc(Cl)c([N+](=O)[O-])c1)c1cccnc1`, for which the B-score result is “inactive”.

For `Cc1cccc(OCCCC(=O)Nc2ccc(S(=O)(=O)N3CCCC3)cc2)c1`, the B-score entry was “inactive”.

Turning to `O=C(NCc1ccccc1)c1ccc(S(=O)(=O)Nc2cccc(C(F)(F)F)c2)cc1`, the B-score is 17 (active).

Turning to `Cc1c(C(=O)NCCN2C(=O)S/C(=C\c3cccs3)C2=O)cccc1[N+](=O)[O-]`, the B-score entry was “inactive”.

`CC1CN(CCOc2ccccc2[N+](=O)[O-])CC(C)O1` (stereo not given): the B-score result is “inactive”.

As for `O=S(=O)(c1ccccc1)c1nc(Cc2ccccc2)oc1N1CCOCC1`, the B-score result was “inactive”.

`C/C(=N/NC(=O)CCc1ccccc1)c1ccco1`: the B-score entry was “inactive”.

As to `CCOc1ccccc1NC(=S)NC(=O)CCc1ccccc1`, the B-score entry was “inactive”.

Consider `CC(=O)c1ccc(N2CCN(S(=O)(=O)c3ccc4c(c3)CC(=O)N4C)CC2)cc1`, for which the B-score result was “inactive”.

As for `C(=N\n1cnnc1)/c1cccnc1`, the B-score entry is “inactive”.

Turning to `NC(=O)C1=C[C@H](c2csc3ccccc23)C[C@H](OCc2ccc(CO)cc2)O1`, the B-score result was “inactive”.

In the case of `Clc1cccc(Cl)c1OCCOCCNCc1ccccc1`, the B-score entry was “inactive”.

As for `COC(=O)c1ccccc1N=Nc1c(C)[nH][nH]c1=O`, the B-score was 59 (active).

Turning to `O=S(=O)(NCCc1ccccc1)c1ccccc1`, the B-score entry was “inactive”.

As for `CC(=O)O[C@]1(C(C)=O)CC[C@H]2[C@@H]3C=C(C)C4=CC(=O)CC[C@]4(C)[C@H]3CC[C@@]21C`, the B-score entry is “inactive”.

For the molecule `C/C(=N\NC(=O)c1cc(-c2ccc(O)cc2)nc2ccccc12)c1cccnc1`, the B-score entry is “inactive”.

Regarding `CCCC(C)c1nnc(NC(=O)C2CC(=O)N(c3ccc(OCC)cc3)C2)s1` (stereo not given), the B-score result is “inactive”.

Regarding `COc1ccccc1NC(=O)Nc1nc(CC(=O)Nc2ccccc2F)cs1`, the B-score result is “inactive”.

Turning to `CN1CCN(c2cc3c(cc2F)c(=O)c(C(=O)O)cn3CCF)CC1`, the B-score result was “inactive”.

In the case of `C/C(=C/c1ccccc1)C(=O)N1CCN(c2ccccc2)CC1`, the B-score entry is “inactive”.

Turning to `CCOC(=O)C(CC)/C(C)=N\NC(=O)c1cccc(C)c1` (stereo not given), the B-score result is “inactive”.

With `NC(=O)C1=C[C@@H](c2csc3ccccc23)C[C@@H](OCc2ccc(CO)cc2)O1`, the B-score entry is “inactive”.

With `O=C1c2ccccc2C(=O)c2c1cccc2N1CCN(CCO)CC1`, the B-score result was “inactive”.

On to `N=c1c2c3c(sc2ncn1CCCN1CCOCC1)CCCCC3`, for which the B-score result is “inactive”.

With `CCOC(=O)c1cc2cc3ccccc3cc2oc1=O`, the B-score was 13 (active).

On to `O=c1c(-c2ccccc2Cl)c[nH]n1-c1ccccc1`, for which the B-score result was “inactive”.

Take `COc1ccccc1N(C)S(=O)(=O)c1ccc(C(=O)NC2CCCCCC2)cc1`: the B-score entry was “inactive”.

Turning to `CCC(C)(C)NC(=O)c1cc([N+](=O)[O-])ccc1N1CCCCC1`, the B-score entry is “inactive”.

For the molecule `Cc1cc(S(=O)(=O)c2cc3ccc(O)c(C)c3oc2=O)ccc1F`, the B-score entry was “inactive”.

Consider `CCN1/C(=C\c2ccc3ccccc3[n+]2CC)Sc2cc(C)ccc21`, for which the B-score is 13 (active).

In the case of `CCOC(=O)c1ccc(-c2ccc(C(=O)Nc3cccnc3)o2)cc1`, the B-score entry is “inactive”.

Regarding `Cc1cc2cc3c(N)[nH]nc3nc2cc1C`, the B-score was 11 (active).

With `CN(C)CCCNC(=O)/C=C/c1ccc(OCc2c(F)cccc2Cl)cc1`, the B-score was 16 (active).

Consider `COc1cccc(NC(=O)CSc2nccn(-c3ccc4c(c3)OCCO4)c2=O)c1`, for which the B-score entry is “inactive”.

As for `Cc1ccc(C)c(CN2CCC(CNC(=O)Nc3ccc(C)c(F)c3)CC2)c1`, the B-score is 10 (active).

In the case of `Cc1ccc(CN2CCN(c3ncccn3)CC2)c(C)c1`, the B-score entry was “inactive”.

As for `O=[N+]([O-])c1cc(S(=O)(=O)CCCN2CCOCC2)ccc1F`, the B-score entry is “inactive”.

For the molecule `C=CCSc1nnc(N2C(=O)C(O)=C(C(=O)c3ccco3)C2c2ccc(F)cc2)s1` (stereo not given), the B-score result was “inactive”.

Take `COc1ccc(-c2nnn(CC(=O)N(CCO)C(C(=O)NC3CCCC3)c3ccc(F)cc3)n2)cc1` (stereo not given): the B-score result was “inactive”.

Regarding `C=CCC1(C(=O)N(C)Cc2ccccc2)CCN(C(=O)OC(C)(C)C)CC1`, the B-score result was “inactive”.

With `CCCCN(C)CCNC(=O)C1CCCN(S(=O)(=O)c2cccc3nsnc23)C1` (stereo not given), the B-score was 25 (active).

In the case of `Cc1ccc(C)c(OCCC(=O)Nc2cccc(S(=O)(=O)N3CCCC3)c2)c1`, the B-score result was “inactive”.

`CC(NC(=O)COc1cccnc1[N+](=O)[O-])c1ccc(Cl)cc1Cl` (stereo not given): the B-score result is “inactive”.

Consider `CN(C)CCn1c(=S)[nH]c2ccc(Cl)cc2c1=O`, for which the B-score was 14 (active).

In the case of `Cc1ccc(C(=O)NCCc2nnc(SCC(=O)Nc3cccc(C(=O)O)c3)n2C)cc1`, the B-score result is “inactive”.

Take `Cc1cccc(CCNC(=O)Cn2ncc3c([nH]c4ccc(C)cc43)c2=O)c1`: the B-score result was “inactive”.
